Screens from PubChem BioAssay.
Shown are actives, neighbours in structure and some others; about 6.6% of the full set was active somewhere.
Anthrax LF prot: anthrax lethal factor protease inhibition. multiplex microsphere protease cleavage assay, LF. P15917. 360,000 tested, 0.12% active. inhibition, % at 10 µM. AID 588501; in the data active means inhibition above about 30%
Target sequence (P15917 whole entry, looked up): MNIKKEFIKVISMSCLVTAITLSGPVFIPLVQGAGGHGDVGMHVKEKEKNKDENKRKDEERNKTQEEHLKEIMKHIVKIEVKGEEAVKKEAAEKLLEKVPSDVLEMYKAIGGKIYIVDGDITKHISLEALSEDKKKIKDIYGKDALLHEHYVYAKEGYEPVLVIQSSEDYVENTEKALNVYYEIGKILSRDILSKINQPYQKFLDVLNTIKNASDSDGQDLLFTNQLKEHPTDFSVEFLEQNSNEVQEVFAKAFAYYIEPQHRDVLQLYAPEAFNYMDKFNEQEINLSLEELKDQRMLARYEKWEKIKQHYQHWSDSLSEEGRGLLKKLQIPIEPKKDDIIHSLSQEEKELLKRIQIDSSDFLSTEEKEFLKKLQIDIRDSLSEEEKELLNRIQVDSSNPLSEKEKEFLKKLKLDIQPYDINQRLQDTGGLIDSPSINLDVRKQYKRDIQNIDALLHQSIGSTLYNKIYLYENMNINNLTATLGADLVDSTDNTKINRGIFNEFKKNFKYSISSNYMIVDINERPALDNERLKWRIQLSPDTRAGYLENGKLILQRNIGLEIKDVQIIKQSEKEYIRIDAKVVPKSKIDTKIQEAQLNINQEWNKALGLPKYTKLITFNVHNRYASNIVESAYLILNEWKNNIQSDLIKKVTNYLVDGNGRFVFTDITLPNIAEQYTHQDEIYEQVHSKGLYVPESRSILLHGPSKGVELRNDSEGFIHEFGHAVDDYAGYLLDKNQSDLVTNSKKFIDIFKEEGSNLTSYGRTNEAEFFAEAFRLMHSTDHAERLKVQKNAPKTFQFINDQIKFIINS
BoNT-A LC inh2: blocks Botulinum neurotoxin A light chain protease | multiplex microsphere protease substrate cleavage, flow cytometry | inhibition, % at 10 µM | 360,000 tested, 0.17% active; in the data active means inhibition above about 30%
GDH-TPI counter-1: GDH-TPI coupled enzyme inhibition counter-screen | GDH-TPI coupled enzyme counterscreen, NADH absorbance | inhibition, % at 4.8 µM | 360,000 tested, 1.2% active; in the data active means inhibition above about 30%
Mtb FBA inh: inhibitors of M. tuberculosis fructose-bisphosphate aldolase. 360,000 tested, 2.3% active. inhibition, % at 1 µM. P9WQA3. purified M. tuberculosis FBA, fluorescence read-out
Bead autofluor: compound fluorescence in toxin protease inhibitor counterscreen. compound autofluorescence counterscreen, microsphere flow cytometry; active compounds read high. fluorescence intensity (no concentration beside the values). 360,000 tested, 3.1% active. AID 624483; in the data active means fluorescence intensity above about 16000
BoNT F protease: BoNT F light chain protease inhibition. 360,000 tested, 0.22% active. inhibition, % at 10 µM. AID 588497. Multiplex microsphere protease cleavage assay, flow cytometry; in the data active means inhibition above about 35%, passing the limit was not always enough
Mtb FBA inh conf: Mtb FBA inhibition, confirmed; purified M. tuberculosis FBA, fluorescence read-out; shares compounds with Mtb FBA inh; AID 651616; 5,600 tested, 78% active; inhibition, % at 1 µM
GDH-TPI counter-2: GDH-TPI inhibition counter-screen for FBA inhibitors; shares compounds with Mtb FBA inh; GDH-TPI coupled enzyme counterscreen, fluorescence; inhibition, % at 1 µM; 5,600 tested, 81% active; in the data active means inhibition above about 10%
Numbers stand for hits. Unless noted, no stated cut-off is given here; in the data, active means inhibition above about 27%; inactive means the rest.

CC[C@]12c3[nH]c4cc(-c5ccco5)ccc4c3CCN1C(=O)[C@@H](CC(=O)NC(C)(C)C)C[C@@H]2C(=O)N1CCN(C(=O)C2CC2)CC1 was read as Anthrax LF prot inactive, BoNT-A LC inh2 inactive, GDH-TPI counter-1 inactive, Mtb FBA inh 27, Bead autofluor inactive, BoNT F protease inactive, Mtb FBA inh conf 63 and GDH-TPI counter-2 52.
For O=C(Oc1ccc2ccc(=O)oc2c1)C1CCCCC1 the results were Anthrax LF prot inactive, BoNT-A LC inh2 inactive, GDH-TPI counter-1 inactive, Mtb FBA inh 108, Bead autofluor inactive, BoNT F protease inactive, Mtb FBA inh conf active and GDH-TPI counter-2 active.
Screening CCCn1c(=O)c(C(=O)Nc2ccccc2N)c(O)c2ccccc21 returned Anthrax LF prot inactive, BoNT-A LC inh2 inactive, GDH-TPI counter-1 inactive, Mtb FBA inh inactive, Bead autofluor inactive and BoNT F protease inactive.
COCCn1nc2cc(C(=O)NCc3cc(C(F)(F)F)cc(C(F)(F)F)c3)ccc2c1OC was read as Anthrax LF prot inactive, BoNT-A LC inh2 inactive, GDH-TPI counter-1 inactive, Mtb FBA inh 47, Bead autofluor inactive, BoNT F protease inactive, Mtb FBA inh conf 57 and GDH-TPI counter-2 42.
CCCn1nnc(NC(=S)NC(=O)C(C)(C)C)n1 was read as Anthrax LF prot inactive, BoNT-A LC inh2 inactive, GDH-TPI counter-1 inactive, Mtb FBA inh inactive, Bead autofluor inactive and BoNT F protease inactive.
For Cc1cccn2c(=O)c3cc(C(N)=S)c(=N)n(CCCOC(C)C)c3nc12 the results were Anthrax LF prot inactive, BoNT-A LC inh2 41, GDH-TPI counter-1 inactive, Mtb FBA inh 63, Bead autofluor inactive, BoNT F protease inactive, Mtb FBA inh conf inactive and GDH-TPI counter-2 inactive.
Cc1cc(F)ccc1NC(=O)c1ccc(NS(=O)(=O)c2cccs2)cc1 was read as Anthrax LF prot inactive, BoNT-A LC inh2 inactive, GDH-TPI counter-1 inactive, Mtb FBA inh inactive, Bead autofluor inactive and BoNT F protease inactive.
O=C1NC(c2ccc(O)cc2)Nc2ccccc21 (centres undefined) was read as Anthrax LF prot inactive, BoNT-A LC inh2 inactive, GDH-TPI counter-1 inactive, Mtb FBA inh 37, Bead autofluor inactive, BoNT F protease inactive, Mtb FBA inh conf 39 and GDH-TPI counter-2 34.
For Cc1c(OCC(=O)N2CCC[C@@H]2C(=O)O)ccc2c3c(c(=O)oc12)CCC3 the results were Anthrax LF prot inactive, BoNT-A LC inh2 inactive, GDH-TPI counter-1 inactive, Mtb FBA inh 36, Bead autofluor inactive, BoNT F protease inactive, Mtb FBA inh conf 93 and GDH-TPI counter-2 88.
`CCCC1CCc2c(sc(NC(=O)OCC)c2C#N)C1` (centres undefined) gave Anthrax LF prot inactive, BoNT-A LC inh2 inactive, GDH-TPI counter-1 inactive, Mtb FBA inh inactive, Bead autofluor inactive and BoNT F protease inactive.
For O=C(c1cc(=O)[nH]c2ccccc12)N1CC=C(c2ccccc2)CC1 the results were Anthrax LF prot inactive, BoNT-A LC inh2 inactive, GDH-TPI counter-1 inactive, Mtb FBA inh inactive, Bead autofluor inactive and BoNT F protease inactive.
CCN(CC)CC(=O)Nc1c2c(nc3ccccc13)N(C)CC2 was read as Anthrax LF prot inactive, BoNT-A LC inh2 inactive, GDH-TPI counter-1 inactive, Mtb FBA inh 48, Bead autofluor inactive, BoNT F protease inactive and GDH-TPI counter-2 active.
For Cc1cc(C)c(OCCNCc2ccccc2)c(C)c1 the results were Anthrax LF prot inactive, BoNT-A LC inh2 inactive, GDH-TPI counter-1 inactive, Mtb FBA inh inactive, Bead autofluor inactive and BoNT F protease inactive.
Screening CCCCNC(=O)c1cn(CC)c2cc(N3CCN(C)CC3)c(F)cc2c1=O returned Anthrax LF prot inactive, BoNT-A LC inh2 inactive, GDH-TPI counter-1 inactive, Mtb FBA inh inactive, Bead autofluor inactive and BoNT F protease inactive.
COC(=O)c1ccc(CN2CCc3ccccc32)cc1 was read as GDH-TPI counter-1 inactive and Mtb FBA inh inactive.
`Cc1ccc(CNC(=O)CN(C(=O)C2(C)CC(=O)N=C3C=CC=CN32)c2ccccc2)cc1` (centres undefined) gave Anthrax LF prot inactive, BoNT-A LC inh2 inactive, GDH-TPI counter-1 inactive, Mtb FBA inh 74, Bead autofluor inactive, BoNT F protease inactive, Mtb FBA inh conf inactive and GDH-TPI counter-2 inactive.
`Nc1ncnc2c1ncn2[C@@H]1O[C@H](C(=O)Nc2ccc(Oc3ccccc3)nc2)[C@@H](O)[C@H]1O` gave Anthrax LF prot inactive, BoNT-A LC inh2 inactive, Mtb FBA inh inactive, Bead autofluor inactive and BoNT F protease inactive.
For CC(C)(C)[C@H]1COC(=O)[C@@H](Cc2ccc(F)cc2)CC/C=C/C[C@@H](CC(=O)N[C@@H](CO)Cc2ccccc2)C(=O)N1 the results were Anthrax LF prot inactive, BoNT-A LC inh2 inactive, GDH-TPI counter-1 inactive, Mtb FBA inh inactive, Bead autofluor inactive and BoNT F protease inactive.
COc1ccc(CCNC(=O)c2cccc(-n3cnnn3)c2)cc1 was read as Anthrax LF prot inactive, BoNT-A LC inh2 inactive, GDH-TPI counter-1 inactive, Mtb FBA inh inactive, Bead autofluor inactive and BoNT F protease inactive.
For CCCCNc1c(-c2ccc(OC)c(SC(C)CC)c2)nc2ccc(C)cn12 (centres undefined) the results were Anthrax LF prot inactive, BoNT-A LC inh2 inactive, GDH-TPI counter-1 inactive, Mtb FBA inh 41, Bead autofluor inactive, BoNT F protease inactive, Mtb FBA inh conf 74 and GDH-TPI counter-2 87.
CCCCN(CC)CCNC(=O)c1cc2c(=O)n(C)c3ccccc3c2s1 was read as Anthrax LF prot inactive, BoNT-A LC inh2 inactive, GDH-TPI counter-1 inactive, Mtb FBA inh 49, Bead autofluor inactive, BoNT F protease inconclusive, Mtb FBA inh conf 181 and GDH-TPI counter-2 144.
Nc1nc(NCCCN2CCOCC2)nc(Nc2ccc(F)cc2)c1[N+](=O)[O-] was read as Anthrax LF prot inactive, BoNT-A LC inh2 inactive, GDH-TPI counter-1 inactive, Mtb FBA inh inactive, Bead autofluor inactive and BoNT F protease inactive.
Screening COc1ccc2[nH]c3c(c2c1)CCNC3=O returned Anthrax LF prot inactive, BoNT-A LC inh2 inactive, GDH-TPI counter-1 inactive, Mtb FBA inh 88, Bead autofluor inactive, BoNT F protease inactive, Mtb FBA inh conf 44 and GDH-TPI counter-2 36.
Screening CCCCNc1c(-c2ccc(SC(C)CC)cc2)nc2ccccn12 (centres undefined) returned Anthrax LF prot inactive, BoNT-A LC inh2 inactive, GDH-TPI counter-1 inactive, Mtb FBA inh 57, Bead autofluor inactive, BoNT F protease inactive, Mtb FBA inh conf 83 and GDH-TPI counter-2 72.
`O=C(COC(=O)c1cc(S(=O)(=O)N2CCCCC2)ccc1Cl)NC1CCCCC1` gave Anthrax LF prot inactive, BoNT-A LC inh2 inactive, GDH-TPI counter-1 inactive, Mtb FBA inh inactive, Bead autofluor inactive and BoNT F protease inactive.
Screening Cc1ccc(NS(=O)(=O)c2ccc(C)c(C(=O)NCC(c3ccccc3)N(C)C)c2)cc1 (centres undefined) returned Anthrax LF prot inactive, BoNT-A LC inh2 inactive, GDH-TPI counter-1 inactive, Mtb FBA inh inactive, Bead autofluor inactive and BoNT F protease inactive.
For COc1ccc(-c2c(NC(=O)C(C)C)n(C)c3ccccc3c2=O)cc1 the results were Anthrax LF prot inactive, BoNT-A LC inh2 inactive, GDH-TPI counter-1 inactive, Mtb FBA inh 37, Bead autofluor inactive, BoNT F protease inactive, Mtb FBA inh conf active and GDH-TPI counter-2 active.
